EBV LMP1 NFkB = Epstein-Barr LMP1 NF-kappaB reporter inhibition. hit rate 0.69% among 350,000. AID 504558. LMP1-induced NF-kappaB luciferase reporter cells, luminescence. inhibition, % at 12.5 µM; in the data active = inhibition above about 41%;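 also: 0% = neutral control wells and 100% = reference inhibitor control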
Shn3 inh set2 = Schnurri-3 reporter inhibition in Clone20 osteoblasts | inhibition, % at 12.5 µM | AID 588674 | Clone20 osteoblast Shn3 3'UTR firefly luciferase, 24 h | hit rate 0.52% among 360,000;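 active = mean inhibition of at least 75% with every replicate also reaching 75%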;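 also: 0% = median of neutral control wells and 100% = pilot-screen positive control compound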
Gli-Sufu antag = antagonists of Gli-Sufu signaling. Sufu-KO-LIGHT fibroblasts, Gli luciferase reporter luminescence. inhibition, % at 5 µM. hit rate 0.74% among 340,000;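 active = inhibition above about 55%, limit read from the data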;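 also: 0% = DMSO-treated cells and 100% = wells with medium but no cells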
697 NFkB inh = lowers PMA/ionomycin-induced NF-kB signal in 697 B cells. 697 B-cell NF-kB luciferase reporter, 16 h. inhibition, % at 4 µM. hit rate 0.33% among 330,000; in the data active = inhibition above about 35%
Jurkat NFkB inh = inhibitors of the PMA/ionomycin-induced NF-kB reporter in Jurkat cells. PMA/ionomycin-induced NF-kB luciferase reporter, luminescence. inhibition, % at 4 µM. hit rate 0.53% among 330,000. AID 435003; in the data active = inhibition above about 50%
TRPM1 prom inh = reduces MITF-dependent TRPM1 promoter luciferase signal; SK-MEL-5 TRPM1 promoter luciferase, 24 h; inhibition, % at 12.5 µM; hit rate 0.83% among 330,000;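 active = mean inhibition across replicates of 60% or more, whatever share of single replicates reaches that level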
Starred values were filed as active, the others as inactive. The list is not random: actives were taken first. Their share in the collection is about 2.3%.

For C=C1C(=O)O[C@@]23[C@H]1CC[C@@H](C)[C@@H]2CC[C@@]1(C)O[C@@H]31 the results were EBV LMP1 NFkB 8, Shn3 inh set2 -19, Gli-Sufu antag -8, 697 NFkB inh -9, Jurkat NFkB inh -6 and TRPM1 prom inh 85*.
CN(C(=O)COC(=O)c1ccc(C(C)(C)C)cc1)C1CCS(=O)(=O)C1 (configuration not stated) was read as EBV LMP1 NFkB -1, Shn3 inh set2 -2, Gli-Sufu antag -8, 697 NFkB inh 24, Jurkat NFkB inh 1 and TRPM1 prom inh -7.
For Cc1ccc(-c2ccc(/C=C3\C(=O)ON=C3c3ccccc3)o2)c([N+](=O)[O-])c1 the results were EBV LMP1 NFkB 29, Shn3 inh set2 91*, Gli-Sufu antag -3, 697 NFkB inh 11, Jurkat NFkB inh -8 and TRPM1 prom inh 34.
Screening Oc1c(N=Nc2ccccn2)ccc2ccccc12 returned EBV LMP1 NFkB 48*, Shn3 inh set2 47, Gli-Sufu antag 82*, 697 NFkB inh -184, Jurkat NFkB inh 47 and TRPM1 prom inh 49.
For N#CCCn1cc(C(=O)Nc2ccccn2)c(-c2ccccc2)n1 the results were EBV LMP1 NFkB 69*, Shn3 inh set2 7, Gli-Sufu antag 19, 697 NFkB inh 0, Jurkat NFkB inh 24 and TRPM1 prom inh 0.
Screening O=C(c1cccc(F)c1)N1CCN(c2cccc(Cl)c2)CC1 returned EBV LMP1 NFkB 45*, Shn3 inh set2 14, Gli-Sufu antag 23, 697 NFkB inh -29, Jurkat NFkB inh 43 and TRPM1 prom inh 17.
COc1ccccc1NC(=O)CSCC(=O)N1c2ccccc2CCc2ccccc21 was read as EBV LMP1 NFkB -7, Shn3 inh set2 2, Gli-Sufu antag -5, 697 NFkB inh -4, Jurkat NFkB inh 3 and TRPM1 prom inh -5.
Screening Cc1c(Cl)c(=O)oc2cc(OCC(=O)NCc3cccs3)ccc12 returned EBV LMP1 NFkB -2, Shn3 inh set2 -11, Gli-Sufu antag -14, 697 NFkB inh 13, Jurkat NFkB inh 9 and TRPM1 prom inh -4.
`CCCCCSc1nc2c(c(=O)[nH]c(=O)n2C)n1CC` gave EBV LMP1 NFkB 82*, Shn3 inh set2 -2, Gli-Sufu antag -5, 697 NFkB inh 0, Jurkat NFkB inh 10 and TRPM1 prom inh -12.
FC(F)Sc1ccc(NC(=S)N2CCN(c3ccccn3)CC2)cc1 was read as EBV LMP1 NFkB 9, Shn3 inh set2 -34, Gli-Sufu antag 6, 697 NFkB inh 5, Jurkat NFkB inh 6 and TRPM1 prom inh 4.
For CC(=O)c1cccc(Nc2nc(-c3cccnc3)cs2)c1 the results were EBV LMP1 NFkB -17, Shn3 inh set2 -41, Gli-Sufu antag -76, 697 NFkB inh -81, Jurkat NFkB inh -111 and TRPM1 prom inh -67.
CC(C)(C)OC(=O)N[C@@H](Cc1ccccc1)c1nnc(S(=O)(=O)Cc2ccccc2)o1 was read as 697 NFkB inh -23 and Jurkat NFkB inh 37.
CCOC(=O)c1c(CSc2ccccc2)n(C)c2cc(Br)c(OCC(O)CNC(CO)(CO)CO)cc12 (configuration not stated) was read as EBV LMP1 NFkB 2, Shn3 inh set2 0, Gli-Sufu antag 9 and TRPM1 prom inh 90*.
For COCCn1c(C)cc(C(=O)COc2ccc(C)nc2[N+](=O)[O-])c1C the results were EBV LMP1 NFkB 45*, Shn3 inh set2 58, Gli-Sufu antag 7, 697 NFkB inh -7, Jurkat NFkB inh 15 and TRPM1 prom inh 36.
Screening COc1ccccc1N1CCN(C2CCCN(C(=O)c3csc(C)n3)C2)CC1 (configuration not stated) returned EBV LMP1 NFkB 3, Shn3 inh set2 -10, Gli-Sufu antag -2, 697 NFkB inh 10, Jurkat NFkB inh 20 and TRPM1 prom inh 3.
`CCOc1ccc(NS(=O)(=O)c2ccc(NS(C)(=O)=O)cc2)cc1` gave EBV LMP1 NFkB 5, Shn3 inh set2 27, Gli-Sufu antag -26, 697 NFkB inh 22, Jurkat NFkB inh -8 and TRPM1 prom inh -7.
Screening CCOc1ccccc1/C=C/c1onc(C)c1S(=O)(=O)N1CCC(C(=O)N(CC)CC)CC1 returned EBV LMP1 NFkB 60*, Shn3 inh set2 -3, Gli-Sufu antag 19, 697 NFkB inh 3, Jurkat NFkB inh -15 and TRPM1 prom inh 3.

Bioassay records: PubChem BioAssay, several laboratories
